Screening results from PubChem BioAssay.
The list is not random: actives were taken first. Their share in the collection is about 1.4%.
Polio RdRp inh – inhibitors of poliovirus RNA polymerase binding and polymerization; P03300; poliovirus polymerase elongation, fluorescence polarization; stronger effect = lower value; % elongation, % (compound at 16.7 µg/mL); hit rate 0.66% among 150,000; AID 588519; in the data active = % elongation below about 90%
Target sequence (P03300 1749-2209 limits assumed): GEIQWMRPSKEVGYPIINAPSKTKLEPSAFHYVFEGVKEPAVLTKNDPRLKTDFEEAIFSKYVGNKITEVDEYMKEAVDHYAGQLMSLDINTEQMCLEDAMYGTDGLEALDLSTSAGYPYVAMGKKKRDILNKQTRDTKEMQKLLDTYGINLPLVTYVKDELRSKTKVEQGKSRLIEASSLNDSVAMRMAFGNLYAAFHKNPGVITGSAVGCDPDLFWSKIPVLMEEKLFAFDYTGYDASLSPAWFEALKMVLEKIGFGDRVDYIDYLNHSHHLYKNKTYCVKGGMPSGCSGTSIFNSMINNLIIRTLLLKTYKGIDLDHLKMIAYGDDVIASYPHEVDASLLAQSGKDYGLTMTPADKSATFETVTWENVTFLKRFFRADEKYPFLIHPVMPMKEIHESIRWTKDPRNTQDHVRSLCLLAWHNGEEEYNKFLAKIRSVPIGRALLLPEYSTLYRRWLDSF
AID504770 – growth inhibitors of E. coli YBA685 in a screen for V. cholerae RctB (chromosome II replication) inhibitors. E. coli YBA685 rctB-dependent plasmid, OD600 growth, 3 h; stronger effect = lower value. z-score (test concentration not listed). hit rate 0.27% among 130,000. AID 504770; in the data active = z-score below about -2, passing the limit was not always enough
Mtb MenB inh – blocks the Mycobacterium tuberculosis MenB enzyme | P9WNP5 | MenB enzyme assay, absorbance read-out | inhibition, % (no concentration beside the values) | hit rate 0.43% among 100,000; in the data active = inhibition above about 21%, passing the limit was not always enough
MbtI inh – MbtI salicylate synthase inhibition. P9WFX0. purified MbtI enzyme, fluorescence intensity read-out. inhibition, % (no concentration beside the values). hit rate 0.89% among 100,000. AID 493033; in the data active = inhibition mostly above about 56%, no sharp cut-off; inactive = mostly below about 77%
Large screens that a line does not name were inactive; ! = not active in a repeat.

O=C1NC(=S)S/C1=C\c1ccccc1C(F)(F)F	none (no result: Polio RdRp inh, Mtb MenB inh, MbtI inh)
O=S(=O)(c1cccs1)N1CCCN(S(=O)(=O)c2cccs2)CC1	Mtb MenB inh 26
CN(C)C(=S)Nc1ccccc1N1CCOCC1	MbtI inh 95.2
COc1cccc(C(=O)CC#N)c1	none
Cc1ccc(N2C(=O)c3ccccc3C2=O)cc1	none
CCN(CC)S(=O)(=O)c1ccc(Cl)c(C(=O)OC)c1	none
CCC(=O)C1=C(c2ccc(F)cc2)N(C(=O)CC)n2cnnc2S1	Polio RdRp inh 86.0 (no result: AID504770, Mtb MenB inh, MbtI inh)
CCC(=O)C1=C(c2ccccc2)N(C(=O)CC)n2cnnc2S1	none
O=c1[nH]c(CSc2ccccn2)nc2ccsc12	MbtI inh 96
O=C(O)c1ccccc1N(Cc1ccc(Br)cc1)C(=O)c1ccco1	none
O=C1NC(=O)C(C(c2ccccc2)c2ccccc2)C(=O)N1	Mtb MenB inh 32
Cc1ccc(S(=O)(=O)/C=C/C#N)cc1	AID504770 -4.8, MbtI inh 79.0
O=C(COc1ncnc2ccccc12)Nc1ccc(Cl)cc1	none
CCc1cc2c(cc3c(=O)n(CCCC(=O)NC4CCCCC4)ncn32)s1	none
O=C(CSc1ccccc1)N1c2ccccc2Sc2ccccc21	Polio RdRp inh 83
Cc1ccccc1Nc1nc(N)nc(COC(=O)CCCN=C2NS(=O)(=O)c3ccccc32)n1	Polio RdRp inh 86.0
COc1ccccc1NC(=S)NCc1cccn1C	none
O=C1NC(=O)C(=Cc2ccc(N3CCCC3)o2)C(=O)N1	none
O=C1c2cccc3cccc(c23)C(=O)N1c1ccc2c(c1)OCO2	none (no result: Polio RdRp inh, Mtb MenB inh, MbtI inh)
C=CCc1cccc(C=Nc2ccc(Br)cc2)c1O	none (no result: Polio RdRp inh, Mtb MenB inh, MbtI inh)
CC(C)(C)NCc1ccc(-c2ccccc2)o1	none
CCOC(=O)c1c(Nc2ccc(OC)c(Cl)c2)n[nH]c1C	MbtI inh 87.8
Cc1cc(N)cc(C(=O)O)c1O	Mtb MenB inh 37
Nc1c(-c2cccc(C(F)(F)F)c2)cnn1-c1ccccc1	none (no result: Polio RdRp inh, Mtb MenB inh, MbtI inh)
Cc1ccc2oc(-c3ccccc3C(=O)O)cc(=O)c2c1	none (no result: Polio RdRp inh, Mtb MenB inh, MbtI inh)
Nc1ccccc1CN1CCCC1	none
O=C(CSc1ncc(C(F)(F)F)cc1Cl)N(CC1CCCO1)C1CCS(=O)(=O)C1 (configuration not stated)	none
Cc1nn(-c2ccccc2)c(Cl)c1C1N2CCCN1CC2 (configuration not stated)	Mtb MenB inh 33
Cc1cc(=O)[nH]c2c(C)c(Cl)ccc12	Mtb MenB inh 28.8
CCOc1ccc(C2=C(C(=O)CC)Sc3nncn3N2C(=O)CC)cc1	Polio RdRp inh 82.0 (no result: AID504770, Mtb MenB inh, MbtI inh)
COCCCn1c(C)cc(C(=O)COc2cccc(C#N)c2)c1C	none
Cc1cc2nc(N3CCc4ccccc43)c3ccccc3n2n1	none
Cc1nn(-c2ccccc2)nc1CNS(C)(=O)=O	none
O=C1NC(=O)C(=Cc2ccc(Sc3ccc(Cl)cc3)o2)C(=O)N1	MbtI inh 91.6
CCN(C(=O)Nc1cccc(Cl)c1)c1ccccc1	none
CCOC(=O)CN=C(c1ccccc1)c1ccccc1	none (no result: MbtI inh)
OCCn1nc2c3ccccc3nc-2n(-c2ccccc2)c1=S	Polio RdRp inh 85
O=C1c2ccccc2NC(c2ccc3c(c2)OCCO3)N1CCc1ccccc1 (configuration not stated)	none
FC(F)(F)c1ccccc1CN1CCN(CC2CC3C=CC2C3)CC1 (configuration not stated)	Polio RdRp inh 48 (no result: MbtI inh)
Cc1ccc(O)c(C(=O)c2cnn(-c3nc(C)cc(=O)[nH]3)c2)c1	none
Oc1c(Cl)cc(Cl)c2cccnc12	none
CCOC(=O)c1c(-c2ccc(C)o2)csc1NC(=S)NC(=O)N(C)C	MbtI inh 85.0
S=c1nc(-c2ccccc2)[nH]n1CN1CCc2ccccc2C1	MbtI inh 96
Cc1cccc(/C=N/NC(=O)c2ccccn2)c1O	AID504770 -2.3
OCCSc1n[nH]c(-c2ccccc2)n1	none
O=C1C(O)=C(O)C(=O)C(O)=C1O	Polio RdRp inh 97!
O=C(/C=c1/[nH]c(=O)/c(=C/c2cccc(C(F)(F)F)c2)s1)c1ccco1	none
CC1(C)C(=O)NCCN1C(=O)CCC(=O)O	Mtb MenB inh 31
O=C(c1ccccc1)N1CCC(O)(c2cccnc2)CC1	none
Cc1cc2c(NC(=O)COCC(=O)O)cccc2nn1	Polio RdRp inh 65.0
COc1ccc(NC(=O)CCc2nc3cc(S(=O)(=O)N4CCCCC4)ccc3n2C)cn1	MbtI inh 95
CN1/C(=N\O)c2cccc3cccc1c23	MbtI inh 81
CCCCC1C(=O)N(c2ccccc2)N(c2ccc(O)cc2)C1=O (configuration not stated)	MbtI inh 84!
